Screens as filed in PubChem BioAssay.
Shown are actives, neighbours in structure and some others; about 0.45% of the full set was active somewhere.
FadD28 binding – inhibitors of Mycobacterium tuberculosis FadD28 bisubstrate binding. FadD28 bisubstrate probe binding, fluorescence polarization. inhibition, % at 12.5 µM. 0.22% of 360,000 active; in the data active = inhibition above about 8.5%, passing the limit was not always enough
Y pestis TopoI – Y. pestis Topo-I inhibition via cleavage products | Y. pestis Topo-I cleavage product accumulation, plate reader | activity, % at 10 µM | 0.064% of 360,000 active | AID 504884; in the data active = activity above about 50%, passing the limit was not always enough
TcdB GH inh – inhibitors of Clostridioides difficile toxin B glycohydrolase | 0.24% of 350,000 active | P18177 | inhibition, % at 9.99 µM | TcdB glycohydrolase enzymatic assay, plate reader; in the data active = inhibition above about 10%
BioA inh-1 – blocks M. tuberculosis BioA enzyme activity; purified M. tuberculosis BioA enzyme, plate reader; inhibition, % at 9.99 µM; 0.096% of 360,000 active; in the data active = inhibition above about 40%
BioA inh-2 – inhibitors of Mycobacterium tuberculosis BioA enzyme; shares compounds with BioA inh-1; purified BioA enzyme, plate reader, dose response; max activity, %; 310 tested, under 10 active;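 also: top concentration of the dilution series was 10 µM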
HepG2 tox 2 – HepG2 viability loss; shares compounds with BioA inh-1; HepG2 cytotoxicity, plate reader; max activity, %; 310 tested, under 10 active
NIH3T3 tox 5 – NIH3T3 viability loss; shares compounds with BioA inh-1; NIH3T3 cytotoxicity, plate reader; activity change, negative = cytotoxicity, % at 26 µM; 310 tested, under 10 active; AID 651900
Starred values were filed as active, the others as inactive; i = inactive; ? = inconclusive; nt = no result shown; [ ] = another dose, or the depositor's remark. Unless noted, no rule for the calls is given here.

SMILES	FadD28 binding	Y pestis TopoI	TcdB GH inh	BioA inh-1	BioA inh-2	HepG2 tox 2	NIH3T3 tox 5
O=C(COC(=O)c1ccc(O)cc1)Nc1cc(S(=O)(=O)N2CCCCCC2)ccc1Cl	-2	1	0	0	nt	nt	nt
CCCNC(=O)N1[C@H](C#N)[C@H](c2ccc(-c3cccc(OC)c3)cc2)[C@H]1CO	nt	nt	0	0	nt	nt	nt
O=C(c1ccccc1F)N1CC[C@@H]2[C@H](CO)Nc3ccc(Br)cc3[C@@H]21	nt	nt	-3	83*	-6	i	7
C[C@@H]1CN([C@H](C)CO)C(=O)c2cc(NS(=O)(=O)c3cn(C)cn3)ccc2O[C@@H]1CN(C)C(=O)NC1CCCCC1	nt	nt	-1	-1	nt	nt	nt
O=[N+]([O-])c1ccc(C[n+]2c(-c3ccccc3)cc(-c3ccccc3)cc2-c2ccccc2)cc1	-2	12	1	59*	-4	-9	0
Cn1cnc(S(=O)(=O)N2CCCCN3[C@H](CO)[C@@H](c4ccc(C5=CCCC5)cc4)[C@H]3C2)c1	nt	nt	1	-5	nt	nt	nt
COc1ccc(C(=O)Nc2cccnc2)cc1OC	0	1	nt	57*	-5	24	-2
O=C(C[C@@H]1C=C[C@H](NC(=O)c2cccc(F)c2)[C@@H](CO)O1)NCCN1CCCC1	nt	nt	1	nt	nt	nt	nt
CCNC(=O)[C@H]1[C@H](CO)[C@H]2Cn3c(ccc(-c4ccccc4)c3=O)[C@H]2N1C(=O)Cc1cccnc1	nt	nt	0	40*	-2	i	10
C[C@H](CO)N1C[C@H](C)[C@@H](CN(C)C(=O)Nc2ccc(C(F)(F)F)cc2)Oc2ccc(NC(=O)C3CCCCC3)cc2CC1=O	nt	nt	0	1	nt	nt	nt
Cc1nc(-c2cccnc2)sc1C(=O)Nc1ccc(C(F)(F)F)cc1	1	-8	nt	13	nt	nt	nt
C/C=C/c1ccc2c(c1)O[C@@H](CN(C)C(=O)Nc1ccc(OC)cc1)[C@@H](C)CN([C@@H](C)CO)S2(=O)=O	nt	nt	2	41*	9	i	3
Fc1ccc2[nH]c3c(NCCN4CCOCC4)ncnc3c2c1	-2	-3	nt	54*	5	?	?
COC(=O)c1sc(N)c(C(=O)OC)c1CSc1nnc(-c2ccccc2Cl)n1C	1	16	nt	59*	-5	7	-8
C[C@@H]1CN([C@H](C)CO)C(=O)Cc2cc(NC(=O)Cc3ccccc3)ccc2O[C@@H]1CN(C)C	nt	nt	0	3	nt	nt	nt
COc1ccc(-c2ccc3c(c2)C2CC3CCN2)cc1 (configuration not stated)	-2	1	3	86*	-9	-16	-8
COc1ccc(-c2n[nH]c3c2CN(C(=O)c2ccc(OC)c(OC)c2)CC3)cc1	-2	15	1	86*	-8	29	7
CN1c2ccc(-c3cccc(C#N)c3)cc2[C@H]2[C@H](CCN2C(=O)CC2CC2)[C@H]1CO	nt	nt	nt	65*	17	i	3[23.5 µM]
CC(=O)c1ccc(N2CCN(C(=O)c3ccco3)CC2)c(F)c1	-3	0	nt	21	nt	nt	nt
O=C(Nc1ccc(C(F)(F)F)cc1)N[C@@H]1CC[C@@H](CCNC(=O)c2ccccc2F)O[C@@H]1CO	nt	nt	-1	0	nt	nt	nt
CCCN1[C@H](C(=O)NCC(F)(F)F)[C@@H](CO)[C@@H]2Cn3c(ccc(-c4ccccc4)c3=O)[C@@H]21	nt	nt	0	2	nt	nt	nt
C/C=C/c1ccc2c(c1)O[C@@H](CN(C)C(=O)Nc1ccccc1)[C@H](C)CN([C@H](C)CO)S2(=O)=O	nt	nt	1	42*	-5	i	4
C[C@@H]1CN([C@@H](C)CO)C(=O)c2cc(NS(C)(=O)=O)ccc2O[C@H]1CN(C)Cc1ccc(C(=O)Nc2ccccc2N)cc1	nt	nt	-1	-1	nt	nt	nt
COc1ccc(/C(C)=N/Nc2cccc(C(=O)O)c2)cc1OC	0	1	0	2	nt	nt	nt
COc1ccc(CNc2ncnc3c2[nH]c2ccccc23)cc1	-3	-12	1	11	nt	nt	nt
SMILES	FadD28 binding	Y pestis TopoI	TcdB GH inh	BioA inh-1	BioA inh-2	HepG2 tox 2	NIH3T3 tox 5
CC(=O)N(C)C[C@H]1Oc2ncc(C#Cc3ccccc3)cc2C(=O)N([C@H](C)CO)C[C@H]1C	nt	nt	-1	-1	nt	nt	nt
COc1ccc(/C=N/NC(=O)c2c(C)nc3ccc(Cl)cn23)cc1OC	-2	-1	1	-2	nt	nt	nt
CC1=NN(c2ccc([N+](=O)[O-])cc2)C(=O)/C1=C\N(C)C	-2	-9	1	nt	nt	nt	nt
COc1cccc(C(=O)Nc2ccccc2N2CCCC2)c1	-2	-7	nt	0	nt	nt	nt
C[C@@H]1CN([C@H](C)CO)C(=O)c2cc(C#Cc3cccnc3)cnc2O[C@H]1CN(C)S(C)(=O)=O	nt	nt	1	84*	-2	i	-2
O=C(C1CCCN(S(=O)(=O)c2cccnc2)C1)N1CCn2c1nc1ccccc12 (configuration not stated)	-2	4	0	46*	-5	11	2
O=C(Nc1ccccc1)N1CCCCN2[C@H](C1)[C@@H](c1ccc(C#CC3CC3)cc1)[C@@H]2CO	nt	nt	0	-4	nt	nt	nt
O=C(c1cccc(F)c1)N1CC[C@@H]2[C@@H](CO)Nc3ccc(-c4cccc(F)c4)cc3[C@@H]21	nt	nt	nt	98*	-11	i	-9
O=C(Nc1ccc(Cl)c(-c2nc3ccccc3[nH]2)c1)c1cccnc1	-14	6	nt	64*	23	22	-6
Cc1nc(-c2cccnc2)sc1C(=O)Nc1cccc(C(F)(F)F)c1	-6	-2	nt	50*	-9	?	-2
CCCC(=O)Nc1cccc(NC(=O)c2ccc(C)c([N+](=O)[O-])c2)c1	-3	-10	nt	44*	-6	-15	-2
COc1ccccc1S(=O)(=O)N1[C@@H]2CNC[C@H]1C2c1ccc(-c2ccccc2)cc1 (some centres not stated)	nt	nt	-1	nt	nt	nt	nt
CNC(=O)C[C@H]1CC[C@@H]2[C@H](COC[C@@H](O)CN2C(=O)Nc2ccc3c(c2)OCO3)O1	nt	nt	-1	50*	-8	i	-4
CN1c2ccc(-c3cccc(F)c3)cc2[C@H]2[C@H](CCN2C(=O)c2ccncc2)[C@H]1CO	nt	nt	nt	95*	-11	i	2
Clc1ccc2[nH]c3c(NCCN4CCOCC4)ncnc3c2c1	-4	-4	nt	1	nt	nt	nt
COc1ccc(NC(=O)c2ccc(S(=O)(=O)N(C)C)cc2)cc1OC	-3	-3	nt	43*	-8	-5	-5
CCOc1ccc(/C=N/n2nnnc2N)cc1OCC	0	-5	0	0	nt	nt	nt
O=C(Nc1ccc2snnc2c1)N1CCOCC1	-1	0	nt	65*	-5	15	1
COc1ccc(C(=O)C2CCCN(C(=O)c3ccc(C(C)=O)s3)C2)c(C)c1 (configuration not stated)	2	-3	0	64*	-10	-7	-8
COc1ccc(N2CCN(C(=O)Cc3cccs3)CC2)cc1	-2	-6	2	3	nt	nt	nt
